Experimental data taken from PubChem BioAssay (Tox21).
Inconclusive results are not listed. Active and inactive are the calls of the source. Unless noted, calls come from the whole dose curve; as a rule, active = well fitted curve in the direction sought with a large enough effect in the repeat runs; inconclusive = weak or mixed curves; inactive = no such curve, though single readings can be large; an effect the other way counts as inactive or inconclusive.

Columns and labels:
[1] = qHTS assay to identify small molecule agonists of the estrogen receptor alpha (ER-alpha) signaling pathway in the presence of an antagonist - cell viability counter screen (AID 1259386);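 note: cells exposed to compounds for 22 h at 37 °C before the viability read; nearly all actives have a fitted effect of over 30% in size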; note: potency is the fitted concentration of half-maximal effect; for activity change, negative = cytotoxicity: series mostly up to about 92 µM
Summary of the method: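 VM7Luc4E2 cells (endogenous full-length ER-alpha, 4×ERE-luciferase) were held 5 days in phenol red-free medium with 10% charcoal-stripped FBS, plated, then given 10.0nM ICI-182,780 and compounds at 15 concentrations for 22hr at 37C; viability read by CellTiter-Fluor fluorescence.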

[2] = molecular target: Progesterone receptor (Homo sapiens) (UniProt P06401); test: qHTS assay to identify small molecule agonists of the progesterone receptor (PR) signaling pathway (AID 1346784; calls by dose curve; note: nearly all actives have a fitted effect of over 30% in size; note: potency is the fitted concentration of half-maximal effect)
Summary of the method: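 PR-UAS-bla HEK 293T cells carrying a UAS-driven beta-lactamase reporter were seeded in medium with 2% charcoal-stripped FBS, preincubated 6 hr at 37C, then exposed to compounds in DMSO for 16 hr; agonism was read by LiveBLAzer B/G FRET fluorescence.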

[3] = molecular target: Progesterone receptor (Homo sapiens) (UniProt P06401); test: qHTS assay to identify small molecule antagonists of the progesterone receptor (PR) signaling pathway (AID 1346795; active = well fitted inhibition curve with a large enough effect in the signal ratio in the repeat runs, not every such curve was filed as active; the % refers to the signal ratio; note: potency is the fitted concentration of half-maximal effect)
Summary of the method: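 PR-UAS-bla HEK293T cells carrying a UAS-driven beta-lactamase reporter were plated in medium with 2% charcoal-stripped FBS and rested 6 hr at 37C. Compounds were added with 1 nM R5020 (final) for 16 hr, then FRET substrate loaded 2 hr at room temperature.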

[4] = qHTS assay to identify small molecule antagonists of the progesterone receptor (PR) signaling pathway - cell viability counter screen (AID 1346798); note: series mostly up to about 92 µM; nearly all actives have a fitted effect of over 50% in size
Summary of the method: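 PR-UAS-bla HEK293T cells in medium with 2% charcoal-stripped FBS were treated with compounds plus R5020 for 16 hr at 37C. Cell viability was then read by CellTiter-Glo luminescence after 30 min at room temperature in the same wells.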

[5] = qHTS assay to identify small molecule agonists of the progesterone receptor (PR) signaling pathway - cell viability counter screen (AID 1346799; calls by dose curve; note: nearly all actives have a fitted effect of over 45% in size)
Summary of the method: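 PR-UAS-bla HEK293T cells, 3,000 per well in medium with 2% charcoal-stripped FBS, were preincubated 6 hr at 37C, then exposed to compounds for 16 hr; viability was read as CellTiter-Glo luminescence after 30 min at room temperature.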

[6] = qHTS assay to identify small molecule antagonists of the TGF-beta/Smad signaling pathway - cell viability counter screen (AID 1346824); note: nearly all actives have a fitted effect of over 50% in size
Summary of the method: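 Cytotoxicity counter-screen run in the same wells as the beta-lactamase Smad reporter read: CellTiter-Glo luminescence after 30 min at room temperature. HEK 293T SBE-bla cells had 5 hr compound exposure at 37 C with TGF-beta1 (0.25 ng/mL stock).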

[7] = qHTS assay to identify small molecule agonists of the TGF-beta/Smad signaling pathway - cell viability counter screen (AID 1346829); note: top concentration of the series differs between compounds; nearly all actives have a fitted effect of over 45% in size
Summary of the method: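 Same-well cytotoxicity: CellTiter-Glo added after the 2 hr room-temperature beta-lactamase substrate step, luminescence measured 30 min later; cells had 5 hr of compound at 37 C.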

[8] = molecular target: Thyrotropin-releasing hormone receptor (Homo sapiens) (UniProt P34981); test: qHTS assay to identify small molecule antagonists of the thyrotropin-releasing hormone receptor (TRHR) signaling pathway (AID 1346877; active = well fitted inhibition curve with a large enough effect in the repeat runs, not every such curve was filed as active; note: series mostly up to about 51 µM)
Summary of the method: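 TRHR-expressing HEK293 cells were seeded, cultured 18 h at 37 °C, then loaded with calcium dye for 2 h. Compounds were pre-incubated 5 min at room temperature before 1 nM TRH (final) was added, and kinetic fluorescence was recorded for 3 min.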

[9] = molecular target: Thyrotropin-releasing hormone receptor (Homo sapiens) (UniProt P34981); test: qHTS assay to identify small molecule agonists of the thyrotropin-releasing hormone receptor (TRHR) signaling pathway (AID 1346891; calls by dose curve; note: series mostly up to about 58 µM)
Summary of the method: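 TRHR-expressing HEK293 cells were plated 18 h at 37 °C/5% CO2, loaded with calcium dye 2 h at 37 °C, then given compound in DMSO; fluorescence was read kinetically for 3 min at 1 s intervals.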

[10] = qHTS assay to identify small molecule agonists of the TGF-beta/Smad signaling pathway (AID 1346859; active = well fitted activation curve with a large enough effect in the signal ratio in the repeat runs, not every such curve was filed as active; the % refers to the signal ratio; note: series mostly up to about 77 µM)
Summary of the method: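 HEK 293T cells stably carrying a beta-lactamase reporter driven by the Smad binding element were seeded overnight, exposed to DMSO-dissolved compounds for 5 hr at 37 C, 5% CO2, then loaded with FRET substrate for 2 hr at room temperature.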
% is set by controls: 0 for no effect and ±100 for the full control effect.

Progesterone receptor (Homo sapiens), sequence (P06401 whole entry, looked up): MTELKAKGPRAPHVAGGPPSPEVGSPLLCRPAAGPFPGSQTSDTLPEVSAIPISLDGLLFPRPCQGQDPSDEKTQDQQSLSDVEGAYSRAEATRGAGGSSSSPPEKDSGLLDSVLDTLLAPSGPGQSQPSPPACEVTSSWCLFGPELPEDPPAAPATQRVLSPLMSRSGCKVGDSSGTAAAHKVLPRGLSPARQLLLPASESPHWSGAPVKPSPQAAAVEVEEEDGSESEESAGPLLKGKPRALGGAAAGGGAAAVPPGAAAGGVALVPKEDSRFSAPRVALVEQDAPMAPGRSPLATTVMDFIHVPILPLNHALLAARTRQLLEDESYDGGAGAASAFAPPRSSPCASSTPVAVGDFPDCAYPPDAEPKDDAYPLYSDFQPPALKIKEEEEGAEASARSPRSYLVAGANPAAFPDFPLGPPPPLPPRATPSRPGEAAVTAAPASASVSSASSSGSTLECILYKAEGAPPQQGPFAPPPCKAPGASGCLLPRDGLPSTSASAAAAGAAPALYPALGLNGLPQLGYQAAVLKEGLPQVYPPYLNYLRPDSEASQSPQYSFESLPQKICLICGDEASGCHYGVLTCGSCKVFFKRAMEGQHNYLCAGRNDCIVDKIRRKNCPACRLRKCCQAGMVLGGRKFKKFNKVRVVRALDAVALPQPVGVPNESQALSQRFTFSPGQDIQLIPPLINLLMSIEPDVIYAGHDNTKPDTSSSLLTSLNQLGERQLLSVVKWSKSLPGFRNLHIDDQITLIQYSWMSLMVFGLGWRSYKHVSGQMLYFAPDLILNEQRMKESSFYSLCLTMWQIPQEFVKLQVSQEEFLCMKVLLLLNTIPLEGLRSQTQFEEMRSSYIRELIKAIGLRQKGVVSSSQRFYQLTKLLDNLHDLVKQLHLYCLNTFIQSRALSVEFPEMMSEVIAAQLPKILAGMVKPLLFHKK
Thyrotropin-releasing hormone receptor (Homo sapiens), sequence (P34981 whole entry, looked up): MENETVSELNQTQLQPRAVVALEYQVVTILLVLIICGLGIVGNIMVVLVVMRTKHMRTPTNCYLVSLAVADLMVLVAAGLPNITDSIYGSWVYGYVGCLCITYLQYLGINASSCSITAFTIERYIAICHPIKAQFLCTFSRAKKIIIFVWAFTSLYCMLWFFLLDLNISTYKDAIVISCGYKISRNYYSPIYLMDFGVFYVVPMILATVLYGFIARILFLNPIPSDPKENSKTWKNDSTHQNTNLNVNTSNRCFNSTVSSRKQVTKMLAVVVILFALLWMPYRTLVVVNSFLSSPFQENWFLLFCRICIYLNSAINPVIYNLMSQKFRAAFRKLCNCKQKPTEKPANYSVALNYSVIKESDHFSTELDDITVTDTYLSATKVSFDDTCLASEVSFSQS

C[C@@H](c1ncncc1F)C(O)(Cn1cncn1)c1ccc(F)cc1F (stereo not given in full)
inactive: Potency [1] | Potency [2] | Potency [3] | Potency [4] | Potency [5] | Potency [6] | outcome [7] | outcome [8] | Potency [9]

CC(C)(C)Cl
inactive: Potency [1] | Potency [2] | Potency [3] | Potency [4] | Potency [5] | Potency [6] | outcome [7] | outcome [8] | Potency [9]

CCOC(=O)C1=C[C@]2(CC)CCCN3CCc4c(n1c1ccccc41)[C@@H]32
inactive: Potency [1] | Potency [2] | Potency [4] | Potency [5] | Potency [6] | Potency [10] | outcome [8] | Potency [9]
active: Potency [3] 23.7 µM

CCCCC(=O)OCC(=O)[C@H]1[C@H](C)C[C@H]2[C@@H]3C[C@H](F)C4=CC(=O)C=C[C@]4(C)[C@@]3(F)[C@@H](O)C[C@@]21C
active: Potency [2] 0.0133 µM
inactive: Potency [1] | Potency [3] | Potency [4] | Potency [6] | outcome [7] | Potency [10]

O=C(NCCO[N+](=O)[O-])c1cccnc1
inactive: Potency [1] | Potency [2] | Potency [3] | Potency [4] | Potency [5] | Potency [6] | outcome [7] | outcome [8] | Potency [9]

O=C(O)CNCC(=O)O
inactive: activity change, negative = cytotoxicity [1] -4.75% [at 8.39 µM] | activation [2] 1.22% [at 8.39 µM] | activity change, negative = inhibition [3] 1.55% [at 8.39 µM] | activity change, negative = cytotoxicity [4] -2.59% [at 8.39 µM] | activity change, negative = cytotoxicity [5] 20.3% [at 8.39 µM] | activity change, negative = cytotoxicity [7] -7.04% [at 6.97 µM] | activation [10] 6.59% [at 6.97 µM] | activity, negative = inhibition [8] -17.8% [at 4.65 µM] | activation [9] 0.139% [at 5.23 µM]

NCC(=O)O
inactive: activity change, negative = cytotoxicity [1] 6.54% [at 19 µM] | activation [2] -0.192% [at 19 µM] | activity change, negative = inhibition [3] 9.41% [at 18.9 µM] | activity change, negative = cytotoxicity [4] -3.8% [at 18.9 µM] | viability change, negative = cytotoxic [6] -5.27% [at 15.8 µM] | activity change, negative = cytotoxicity [7] 0.104% [at 15.8 µM] | activation [10] -0.809% [at 15.8 µM] | activity, negative = inhibition [8] -3.84% [at 10.5 µM] | activation [9] -0.0833% [at 11.8 µM]

CC1(c2ccccc2)OC(C(=O)O)=CC1=O (stereo not given)
inactive: Potency [1] | Potency [2] | Potency [3] | Potency [4] | Potency [5] | outcome [7] | outcome [8] | Potency [9]

CCCCCC[C@@H](O)C/C=C\CCCCCCCC(=O)OC
inactive: Potency [1] | Potency [2] | Potency [3] | Potency [4] | Potency [5] | outcome [7] | outcome [8] | Potency [9]

O=C(O)C1(C(=O)O)CCC1.[NH2-].[NH2-].[Pt+2]
inactive: Potency [1] | Potency [2] | Potency [3] | Potency [4] | Potency [5] | Potency [6] | outcome [7] | outcome [8] | Potency [9]

CCOc1ccc(N=Nc2ccc(/C=C/c3ccc(N=Nc4ccc(OCC)cc4)cc3S(=O)(=O)O)c(S(=O)(=O)O)c2)cc1
active: Potency [1] 38 µM
inactive: Potency [2] | Potency [3] | Potency [4] | Potency [5] | outcome [7] | outcome [8] | Potency [9]

Cc1cccc(Nc2ccccc2)c1
inactive: Potency [1] | Potency [2] | Potency [3] | Potency [4] | Potency [6] | outcome [7]
